Inconclusive results are not listed. Active and inactive are the calls of the source. The call rests on the fitted dose curve; in most records, active means well fitted inhibition curve with a large enough effect; inconclusive means small, poorly fitted or top-dose-only effect; inactive means flat fitted curve, though single readings scatter.
What was measured:
CRL-7250 = normal cell line; assay: Cytotoxic Profiling of Annotated Libraries Using Quantitative High-Throughput Screening (AID 1296008); conditions: Five cell lines viability, CellTiter-Glo ATP luminescence, 48-72 h; max response: stronger effect = lower value
How it was run: (§1)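 Cytotoxicity was measured as CellTiter-Glo ATP luminescence, read after 10 min at room temperature. Compound treatment of the cells lasted 48 or 72 hr at 37 degrees Celsius in a qHTS format.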

HEK293 = assay: as above; conditions: Five cell lines viability, CellTiter-Glo ATP luminescence, 48-72 h; max response: stronger effect = lower value
How it was run: as §1

HaCat [1] = assay: as above; conditions: Five cell lines viability, CellTiter-Glo ATP luminescence, 48-72 h; max response: stronger effect = lower value
How it was run: as §1

KB-3-1 = assay: as above; conditions: Five cell lines viability, CellTiter-Glo ATP luminescence, 48-72 h; max response: stronger effect = lower value
How it was run: as §1

NIH3T3 = assay: as above; conditions: Five cell lines viability, CellTiter-Glo ATP luminescence, 48-72 h; max response: stronger effect = lower value
How it was run: as §1

HACAT [2] = assay: qHTS assay to identify novel small-molecules to repurpose for Merkel cell carcinoma treatment (AID 1296009); conditions: MCC and control cell lines, CellTiter-Glo viability, 72 h; at 44.8 µM (top of the series) unless noted
How it was run: (§2)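 After compound transfer in DMSO, plates were kept 72 hr at 37 degree celsius. Luminescent ATP signal from CellTiter-Glo served as viability measure, normalized against DMSO and no-cell controls.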

MCC-13 = assay: as above; conditions: MCC and control cell lines, CellTiter-Glo viability, 72 h; series mostly up to 46 µM
How it was run: as §2

MCC-26 = assay: as above; conditions: MCC and control cell lines, CellTiter-Glo viability, 72 h; series mostly up to 46 µM
How it was run: as §2

HEK293T = assay: as above; conditions: MCC and control cell lines, CellTiter-Glo viability, 72 h; series mostly up to 44.8 µM
How it was run: as §2
Further: nearly all actives have a fitted effect of over 60% in size.
On the % scale 0 is the no-effect control and ±100 the full control effect; potency means the concentration at half of the fitted maximal effect.

CCN(C(=O)c1c(O)c2c(Cl)cccc2n(C)c1=O)c1ccccc1
active: Potency (CRL-7250) 5.9 µM | Potency (HEK293) 4.18 µM
inactive: outcome (HaCat [1]) | max response (KB-3-1) 3.28% | max response (NIH3T3) -5.88% | outcome (HACAT [2]) | Potency (MCC-13) | Potency (MCC-26)

CC(=O)N[C@@H]1[C@H](O[C@@H]2c3ccc(c(Cl)c3)Oc3cc4cc(c3O[C@H]3O[C@H](CO)[C@@H](O)[C@H](O)[C@H]3NC(=O)CCCCCCCC(C)C)Oc3ccc(cc3Cl)C[C@H]3NC(=O)[C@H](N)c5ccc(O)c(c5)Oc5cc(O)cc(c5)[C@H](NC3=O)C(=O)N[C@H]4C(=O)N[C@H]3C(=O)N[C@@H]2C(=O)N[C@@H](C(=O)O)c2cc(O)cc(O[C@H]4O[C@H](CO)[C@@H](O)[C@H](O)[C@H]4O)c2-c2cc3ccc2O)O[C@H](CO)[C@@H](O)[C@@H]1O
inactive: outcome (CRL-7250) | outcome (HEK293) | max response (HaCat [1]) 2.16% | outcome (KB-3-1) | max response (NIH3T3) 4.41% | Potency (HEK293T) | Potency (MCC-13) | Potency (MCC-26)

CC[C@H]1OC(=O)[C@H](C)[C@@H](O[C@H]2C[C@@](C)(OC)[C@@H](O)[C@H](C)O2)[C@H](C)[C@@H](O[C@@H]2O[C@@H](C)C[C@H](N(C)C)[C@@H]2O)[C@](C)(O)C[C@@H](C)C(=O)[C@H](C)[C@@H](O)[C@]1(C)O
inactive: max response (CRL-7250) 0.799% | max response (HEK293) -7.85% | outcome (HaCat [1]) | max response (KB-3-1) 5.08% | outcome (NIH3T3) | outcome (HACAT [2]) | Potency (MCC-13) | Potency (MCC-26)

C[N+]1(C)[C@@H]2C[C@@H](OC(=O)C(O)(c3cccs3)c3cccs3)C[C@H]1[C@@H]1O[C@@H]12
inactive: outcome (CRL-7250) | max response (HEK293) -10% | outcome (HaCat [1]) | outcome (KB-3-1) | max response (NIH3T3) -6.05% | outcome (HACAT [2]) | Potency (MCC-13) | Potency (MCC-26)

C[C@H](NC(=O)Cc1cc(F)cc(F)c1)C(=O)N[C@H](C(=O)OC(C)(C)C)c1ccccc1
inactive: max response (CRL-7250) -1.21% | max response (HEK293) -28.5% | outcome (HaCat [1]) | max response (KB-3-1) -8.93% | max response (NIH3T3) -8.45% | outcome (HACAT [2]) | Potency (MCC-13) | Potency (MCC-26)

COc1cc(OC)c(NC(=O)Nc2cc(C)on2)cc1Cl
inactive: max response (CRL-7250) -0.274% | max response (HEK293) -18.7% | outcome (HaCat [1]) | max response (KB-3-1) 3.5% | max response (NIH3T3) 2.83% | outcome (HACAT [2]) | Potency (MCC-13) | Potency (MCC-26)

O=C(CN1C(=O)C2(CCCC2)NC[C@H]1c1cc(F)cc(F)c1)Nc1ccc2c(c1)C[C@@]1(C2)C(=O)Nc2ncccc21
inactive: outcome (CRL-7250) | outcome (HEK293) | max response (HaCat [1]) 3.79% | max response (KB-3-1) 2.38% | max response (NIH3T3) -4.62% | Potency (HEK293T) | Potency (MCC-13) | Potency (MCC-26)

CC(=O)NC(CS)C(=O)O (stereo not given)
inactive: max response (CRL-7250) 1.57% | max response (HEK293) -9.86% | outcome (HaCat [1]) | max response (KB-3-1) -3.44% | max response (NIH3T3) -5.75% | outcome (HACAT [2]) | Potency (MCC-13) | Potency (MCC-26)

O=C1c2c(O)cccc2[C@@H]([C@@H]2O[C@H](CO)[C@@H](O)[C@H](O)[C@H]2O)c2cc(CO)cc(O)c21
inactive: max response (CRL-7250) -3.91% | outcome (HEK293) | max response (HaCat [1]) -8.19% | outcome (KB-3-1) | max response (NIH3T3) 4.49% | Potency (HEK293T) | Potency (MCC-13) | Potency (MCC-26)

COc1ccc(CCC(=O)c2c(O)cc(O[C@@H]3O[C@H](CO)[C@@H](O)[C@H](O)[C@@H]3O[C@@H]3O[C@@H](C)[C@H](O)[C@@H](O)[C@@H]3O)cc2O)cc1O
inactive: max response (CRL-7250) -4.09% | max response (HEK293) -11.6% | outcome (HaCat [1]) | max response (KB-3-1) -1.61% | outcome (NIH3T3) | outcome (HACAT [2]) | Potency (MCC-13) | Potency (MCC-26)

OC[C@@H](O)[C@@H](O)[C@H](O)[C@@H](O)CO
inactive: max response (CRL-7250) 0.947% | max response (HEK293) 2.06% | outcome (HaCat [1]) | outcome (KB-3-1) | max response (NIH3T3) -2.12% | outcome (HACAT [2]) | Potency (MCC-13) | Potency (MCC-26)

NC[C@H]1O[C@H](O[C@H]2[C@@H](O)[C@@H](O[C@H]3O[C@H](CO)[C@@H](O)[C@H](N)[C@@H]3O)[C@H](N)C[C@@H]2N)[C@H](N)C[C@H]1O
inactive: max response (CRL-7250) -1.47% | max response (HEK293) 0.89% | outcome (HaCat [1]) | max response (KB-3-1) 1.19% | max response (NIH3T3) -1.89% | outcome (HACAT [2]) | Potency (MCC-13) | Potency (MCC-26)

Cc1cc(O)c2c(c1)C(=O)c1cccc(O)c1C2=O
inactive: outcome (CRL-7250) | outcome (HEK293) | max response (HaCat [1]) -2.05% | max response (KB-3-1) 4.24% | max response (NIH3T3) 4.67% | Potency (HEK293T) | Potency (MCC-13) | Potency (MCC-26)

C=Cc1c(C)c2cc3nc(cc4[nH]c(cc5nc(cc1[nH]2)C(C)=C5CCC(=O)O)c(CCC(=O)OC)c4C)[C@@]1(C)C3=CC=C(C(=O)OC)[C@H]1C(=O)OC
inactive: max response (CRL-7250) 1.72% | outcome (HaCat [1]) | outcome (KB-3-1) | max response (NIH3T3) 4.13% | outcome (HACAT [2])
active: Potency (HEK293) 11.8 µM | Potency (MCC-26) 2.96 µM

CC(C=CC=C(C)C=CC1=C(C)CCCC1(C)C)=CC=CC=C(C)C=CC=C(C)C=CC1=C(C)CCCC1(C)C
inactive: max response (CRL-7250) -6.98% | max response (HEK293) -0.757% | outcome (HaCat [1]) | max response (KB-3-1) 8.98% | max response (NIH3T3) -4.98% | outcome (HACAT [2]) | Potency (MCC-13) | Potency (MCC-26)

NC(=O)c1ncn([C@@H]2O[C@H](CO)[C@@H](O)[C@@H]2O)c1N
inactive: max response (CRL-7250) -3.14% | max response (HEK293) 2.62% | outcome (HaCat [1]) | max response (KB-3-1) 1.9% | outcome (NIH3T3) | outcome (HACAT [2]) | Potency (MCC-13) | Potency (MCC-26)

C[C@@H](NCc1cc2ccccc2[nH]1)c1cccc2ccccc12
inactive: max response (CRL-7250) 3.32% | max response (HEK293) -2.05% | outcome (HaCat [1]) | max response (KB-3-1) 3.8% | max response (NIH3T3) 2.38% | outcome (HACAT [2]) | Potency (MCC-13) | Potency (MCC-26)

From PubChem BioAssay (NCATS)
